Test results from PubChem BioAssay (EPA / NIEHS).
Results filed as inconclusive are left out. Active and inactive are the calls of the source. The calls were made as follows, unless noted: active = hit-call score of the fitted dose curve at least 0.9, where 1 is the maximum; inactive = score below 0.9.

Legend:
[1] = molecular target: Oxysterols receptor LXR-alpha (Homo sapiens) (UniProt Q13133); experiment: ATG_LXRa_TRANS: Attagene TRANS-FACTORIAL HepG2 Assay for human Liver X Receptor alpha (LXRa) (AID 2282980; active = hit-call score of the fitted dose curve at least 0.9, where 1 is the maximum); settings: HepG2 Attagene TRANS reporter, LXRa transactivation
Method in brief: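 Read-out: reporter transcript levels by RT-PCR plus capillary electrophoresis, fluorescence intensity. Transiently transfected HepG2, exogenous NR-GAL4 chimera, GAL4-UAS reporters; 24 h compound exposure. Activity = increase over DMSO negative control.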

[2] = molecular target: Hepatocyte nuclear factor 4-alpha (Homo sapiens) (UniProt P41235); experiment: ATG_HNF4a_TRANS: Attagene TRANS-FACTORIAL HepG2 Assay for human Hepatocyte Nuclear Factor 4 alpha (HNF4a) (AID 2282982; active = hit-call score of the fitted dose curve at least 0.9, where 1 is the maximum); settings: HepG2 HNF4a transactivation reporter, mRNA readout
Method in brief: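 Cells used were human HepG2, transiently carrying GAL4-UAS reporter units read out against exogenous NR-GAL4 chimeras. Reporter transcript levels after 24 h dosing were quantified by fluorescent RT-PCR and capillary electrophoresis.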

[3] = ATG_M_06_TRANS: Attagene TRANS-FACTORIAL HepG2 Assay for M06 Transcription Factor (Internal Marker) (AID 2282983; active = hit-call score of the fitted dose curve at least 0.9, where 1 is the maximum); settings: HepG2 Attagene TRANS M06 internal marker reporter
Method in brief: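 After a 24 h chemical treatment of transfected HepG2, RNA underwent DNase I treatment, reverse transcription and reporter-specific PCR; labelled, HpaI-digested products were sized by capillary electrophoresis. Signal increase relative to DMSO defined activity.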

[4] = ATG_M_32_TRANS: Attagene TRANS-FACTORIAL HepG2 Assay for M32 Transcription Factor (Internal Marker) (AID 2282984; active = hit-call score of the fitted dose curve at least 0.9, where 1 is the maximum); settings: HepG2 Attagene TRANS M32 internal marker reporter
Method in brief: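 Human hepatoma HepG2, transient MRTU transfection, 24 h treatment. RNA → RT-PCR → fluorescent primer extension → HpaI digest (2 h, 37 C) → CE. Positive-direction fit vs DMSO.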

[5] = molecular target: Transcriptional activator Myb (Homo sapiens) (UniProt P10242); experiment: ATG_Myb_CIS: Attagene CIS-FACTORIAL HepG2 Assay for human Myeloblastosis (Myb) Proto-Oncogene Transcription Factor (AID 2282986); settings: HepG2 Attagene CIS-FACTORIAL Myb reporter transcription; actives raise or lower the signal
Method in brief: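 Reporter transcript levels, quantified by fluorescent RT-PCR and capillary electrophoresis, serve as the read-out. Transfected HepG2 cells carrying cis-promoter reporter units are dosed for 24 hours, and curves are fitted bidirectionally against DMSO controls.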

[6] = ATG_NFI_CIS: Attagene CIS-FACTORIAL HepG2 Assay for human Nuclear Factor I (NFI) (AID 2282989); settings: HepG2 cis-regulatory reporter, NFI response element transcription; actives raise or lower the signal
Method in brief: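 Endogenous TF activity in HepG2 cells transiently transfected with cis-element-driven multiplexed reporter units, read 24 h after dosing. Reporter mRNA quantified by RT-PCR, 6-FAM labelling, HpaI digestion and capillary electrophoresis; bidirectional fit versus DMSO.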

[7] = molecular target: Myc proto-oncogene protein (Homo sapiens) (UniProt P01106); experiment: ATG_Myc_CIS: Attagene CIS-FACTORIAL HepG2 Assay for human Myelocytomatosis (Myc) Proto-Oncogene Transcription Factor (AID 2282990); settings: HepG2, Attagene cis-reporter transcription factor activity; actives raise or lower the signal
Method in brief: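 HepG2 cells transiently transfected with multiple cis-promoter-driven reporter transcription units, so endogenous TF activity is read. After 24 h compound exposure, reporter mRNA was quantified by RT-PCR, 6-FAM labelling, HpaI digestion and capillary electrophoresis; bidirectional fit versus DMSO.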

[8] = ATG_NF_kB_CIS: Attagene CIS-FACTORIAL HepG2 Assay for human Nuclear Factor Kappa B (NF-kB) (AID 2282991); settings: HepG2 Attagene cis-factorial NF-kB reporter mRNA; actives raise or lower the signal
Method in brief: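 Transient MRTU transfection of human HepG2 liver cells → 24 h chemical exposure → total RNA, oligo(dT) RT → PCR, 6-FAM primer extension, HpaI digest 2 h 37 C → CE fragment analysis. Bidirectional fitting, DMSO negative control.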

[9] = ATG_NRF2_ARE_CIS: Attagene CIS-FACTORIAL HepG2 Assay for human Nuclear Factor Erythroid 2 Related Factor 2 (NFR2) response to Antioxidant Response Elements (ARE) (AID 2282992); settings: HepG2 Attagene ARE/NRF2 reporter, transcription factor activity; actives raise or lower the signal;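 as to AC50: reporter mRNA level measured by RT-PCR and capillary electrophoresis fluorescence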
Method in brief: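 HepG2 cells transiently transfected with multiplexed cis-element reporter constructs, 24 h after chemical dosing; reporter mRNA quantified by RT-PCR, fluorescent primer extension, HpaI digestion and capillary electrophoresis. Bidirectional fit relative to DMSO.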

[10] = ATG_Oct_MLP_CIS: Attagene CIS-FACTORIAL HepG2 Assay for human Octamer-Binding Transcription Factor (Oct) (AID 2282993); settings: HepG2 Attagene cis-factorial Oct reporter, mRNA; actives raise or lower the signal
Method in brief: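 HepG2 cells transiently transfected with cis-element-driven reporter transcription units (endogenous TF activity); 24 h compound exposure. Reporter mRNA quantified by RT-PCR, 6-FAM labelling, HpaI digestion and capillary electrophoresis; bidirectional fit versus DMSO baseline.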

[11] = molecular target: Cellular tumor antigen p53 (Homo sapiens) (UniProt P04637); experiment: ATG_p53_CIS: Attagene CIS-FACTORIAL HepG2 Assay for human p53 Transcription Factor (AID 2282994); settings: HepG2 p53 cis-element reporter, Attagene mRNA; actives raise or lower the signal
Method in brief: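 HepG2 cells transiently transfected with cis-regulated multiple reporter transcription units, dosed 24 h. Reporter mRNA measured by RT-PCR, 6-FAM primer extension, HpaI digestion and capillary electrophoresis; bidirectional fit relative to DMSO.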

[12] = molecular target: Nuclear receptor subfamily 4 group A member 2 (Homo sapiens) (UniProt P43354); experiment: ATG_NURR1_TRANS: Attagene TRANS-FACTORIAL HepG2 Assay for human Nuclear Receptor Related Protein 1 (NURR1) (AID 2282985; active = hit-call score of the fitted dose curve at least 0.9, where 1 is the maximum); settings: HepG2 Attagene TRANS reporter, mRNA readout
Method in brief: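 After 24 h chemical dosing, total RNA from transiently transfected HepG2 cells was reverse-transcribed and reporter cDNA PCR-amplified, FAM-labelled and analysed by capillary electrophoresis. Activity fitted in positive direction, DMSO as negative control.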

[13] = molecular target: Nuclear respiratory factor 1 (Homo sapiens) (UniProt Q16656); experiment: ATG_NRF1_CIS: Attagene CIS-FACTORIAL HepG2 Assay for human Nuclear Respiratory Factor 1 (NRF1) Orphan Gene (AID 2282987); settings: HepG2 NRF1 cis-element reporter, Attagene multiplex; actives raise or lower the signal
Method in brief: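 Multiplexed cis-reporter assay, HepG2 cells, 24 h treatment. Total RNA → oligo(dT) RT → PCR with reporter-specific primers → 6-FAM primer extension → HpaI cut → CE. Bidirectional fit vs DMSO.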

[14] = molecular target: Oxysterols receptor LXR-beta (Homo sapiens) (UniProt P55055); experiment: ATG_LXRb_TRANS: Attagene TRANS-FACTORIAL HepG2 Assay for human Liver X Receptor beta (LXRb) (AID 2282981; active = hit-call score of the fitted dose curve at least 0.9, where 1 is the maximum); settings: HepG2 Attagene TRANS GAL4-LXRb reporter, mRNA
Method in brief: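 In this TRANS format, exogenous chimeric NR-Gal4 protein activity, not endogenous factors, drives reporter expression in transfected human HepG2 cells. Exposure lasted 24 h; reporter mRNA was read by fluorescent capillary electrophoresis.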

[15] = BSK_3C_TissueFactor: BioMAP Diversity Plus: 3C Assay for Tissue Factor Biomarker Activity (AID 2282997); settings: BioMAP 3C HUVEC, tissue factor biomarker readout; actives raise or lower the signal
Method in brief: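 Human vascular primary cells (umbilical vein endothelium) received test chemical; Tissue Factor was determined by ELISA at 24 h, and both gain and loss of signal versus DMSO were fitted.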

[16] = BSK_3C_uPAR: BioMAP Diversity Plus: 3C Assay for Urokinase-type plasminogen activator receptor (uPAR) Biomarker Activity (AID 2282998); settings: BioMAP 3C HUVEC, uPAR biomarker ELISA; actives raise or lower the signal
Method in brief: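 Primary human umbilical vein endothelial cells, 3C system; surface uPAR measured by ELISA 24 h after dosing. Cytotoxicity via SRB total protein in parallel cultures; bidirectional fit against DMSO.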

[17] = BSK_3C_VCAM1: BioMAP Diversity Plus: 3C Assay for Vascular cell adhesion molecule 1 (VCAM1) Biomarker Activity (AID 2282999); settings: BioMAP 3C HUVEC, VCAM1 ELISA, cytokine-stimulated; actives raise or lower the signal
Method in brief: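 Human umbilical vein endothelial cells were dosed with compound for 24 h, after which cell-surface VCAM-1 was quantified by ELISA. Bidirectional curve fitting used DMSO as negative control and activity baseline.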

[18] = BSK_4H_Eotaxin3: BioMAP Diversity Plus: 4H Assay for Eotaxin 3 Biomarker Activity (AID 2283000); settings: primary human endothelial cells (HUVEC); actives raise or lower the signal
Method in brief: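 Readout is Eotaxin-3 (CCL26) level by ELISA in primary human umbilical vein endothelial cells harvested 24 h after chemical exposure; activity fitted in both directions against DMSO control.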

Measured: AC50

Transcriptional activator Myb (Homo sapiens), sequence (P10242 whole entry, looked up): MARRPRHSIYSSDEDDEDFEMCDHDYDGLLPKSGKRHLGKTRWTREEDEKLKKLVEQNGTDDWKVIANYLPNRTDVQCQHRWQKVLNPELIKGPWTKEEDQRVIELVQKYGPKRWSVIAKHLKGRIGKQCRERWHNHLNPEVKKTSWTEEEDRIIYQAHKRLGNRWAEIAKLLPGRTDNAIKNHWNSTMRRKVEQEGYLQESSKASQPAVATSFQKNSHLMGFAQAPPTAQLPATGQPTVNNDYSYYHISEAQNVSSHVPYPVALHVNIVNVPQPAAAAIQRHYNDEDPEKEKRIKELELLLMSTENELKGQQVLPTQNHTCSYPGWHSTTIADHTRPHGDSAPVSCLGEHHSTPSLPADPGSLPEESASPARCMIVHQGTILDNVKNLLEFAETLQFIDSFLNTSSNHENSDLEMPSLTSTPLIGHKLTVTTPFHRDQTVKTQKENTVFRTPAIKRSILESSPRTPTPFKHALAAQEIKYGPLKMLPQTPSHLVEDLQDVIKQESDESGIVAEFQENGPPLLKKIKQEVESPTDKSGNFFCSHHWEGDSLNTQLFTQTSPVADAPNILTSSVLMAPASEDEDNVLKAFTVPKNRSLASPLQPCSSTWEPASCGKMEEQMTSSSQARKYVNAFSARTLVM
Oxysterols receptor LXR-beta (Homo sapiens), sequence (P55055 whole entry, looked up, the tested form may be a part): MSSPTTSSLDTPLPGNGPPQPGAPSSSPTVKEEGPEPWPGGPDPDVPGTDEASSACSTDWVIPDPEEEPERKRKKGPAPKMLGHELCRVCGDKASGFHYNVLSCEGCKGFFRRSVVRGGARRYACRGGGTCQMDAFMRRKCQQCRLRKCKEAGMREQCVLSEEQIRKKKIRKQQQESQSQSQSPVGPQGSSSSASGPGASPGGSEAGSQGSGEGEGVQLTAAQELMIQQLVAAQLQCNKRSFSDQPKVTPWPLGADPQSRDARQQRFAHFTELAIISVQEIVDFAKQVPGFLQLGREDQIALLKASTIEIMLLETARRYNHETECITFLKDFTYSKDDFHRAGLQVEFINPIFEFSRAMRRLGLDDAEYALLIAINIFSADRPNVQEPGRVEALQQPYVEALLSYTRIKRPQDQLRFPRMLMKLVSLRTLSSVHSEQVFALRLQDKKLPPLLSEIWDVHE
Myc proto-oncogene protein (Homo sapiens), sequence (P01106 whole entry, looked up): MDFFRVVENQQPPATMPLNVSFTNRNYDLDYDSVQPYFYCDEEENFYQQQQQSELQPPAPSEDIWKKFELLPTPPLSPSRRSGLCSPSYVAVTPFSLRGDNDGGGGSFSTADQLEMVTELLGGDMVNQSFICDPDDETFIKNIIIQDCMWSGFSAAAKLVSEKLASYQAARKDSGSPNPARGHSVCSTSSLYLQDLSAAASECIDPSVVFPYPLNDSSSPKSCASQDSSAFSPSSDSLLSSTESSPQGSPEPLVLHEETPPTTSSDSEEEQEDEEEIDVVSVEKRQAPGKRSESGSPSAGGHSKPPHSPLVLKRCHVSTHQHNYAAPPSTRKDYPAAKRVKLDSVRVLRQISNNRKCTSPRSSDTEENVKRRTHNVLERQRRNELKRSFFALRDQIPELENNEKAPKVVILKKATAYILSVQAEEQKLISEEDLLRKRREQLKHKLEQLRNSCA
Oxysterols receptor LXR-alpha (Homo sapiens), sequence (Q13133 whole entry, looked up, the tested form may be a part): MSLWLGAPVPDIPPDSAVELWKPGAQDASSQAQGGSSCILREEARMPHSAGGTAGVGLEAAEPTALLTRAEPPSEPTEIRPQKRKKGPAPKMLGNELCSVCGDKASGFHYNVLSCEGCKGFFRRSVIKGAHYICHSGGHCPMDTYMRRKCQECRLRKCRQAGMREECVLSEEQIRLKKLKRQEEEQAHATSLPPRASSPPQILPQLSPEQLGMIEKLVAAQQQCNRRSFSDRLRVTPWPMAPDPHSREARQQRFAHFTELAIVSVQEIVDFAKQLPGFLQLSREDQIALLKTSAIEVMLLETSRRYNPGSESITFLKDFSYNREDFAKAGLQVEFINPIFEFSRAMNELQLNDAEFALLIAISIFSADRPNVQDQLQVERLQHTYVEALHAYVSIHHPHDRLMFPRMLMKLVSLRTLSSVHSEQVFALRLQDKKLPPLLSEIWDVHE
Nuclear respiratory factor 1 (Homo sapiens), sequence (Q16656 whole entry, looked up): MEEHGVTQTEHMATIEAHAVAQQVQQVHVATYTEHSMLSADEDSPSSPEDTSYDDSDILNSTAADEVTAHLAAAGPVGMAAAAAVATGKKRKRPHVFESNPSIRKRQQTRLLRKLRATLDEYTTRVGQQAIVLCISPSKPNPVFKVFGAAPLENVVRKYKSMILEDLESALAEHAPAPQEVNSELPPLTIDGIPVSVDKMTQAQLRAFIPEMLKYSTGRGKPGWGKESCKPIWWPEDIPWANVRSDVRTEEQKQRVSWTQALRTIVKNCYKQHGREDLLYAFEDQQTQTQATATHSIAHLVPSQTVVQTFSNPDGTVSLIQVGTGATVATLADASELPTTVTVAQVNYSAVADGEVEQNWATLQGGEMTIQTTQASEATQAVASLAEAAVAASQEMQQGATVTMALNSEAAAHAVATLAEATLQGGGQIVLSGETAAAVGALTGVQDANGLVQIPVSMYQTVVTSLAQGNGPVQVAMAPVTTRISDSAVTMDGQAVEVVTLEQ
Cellular tumor antigen p53 (Homo sapiens), sequence (P04637 whole entry, looked up): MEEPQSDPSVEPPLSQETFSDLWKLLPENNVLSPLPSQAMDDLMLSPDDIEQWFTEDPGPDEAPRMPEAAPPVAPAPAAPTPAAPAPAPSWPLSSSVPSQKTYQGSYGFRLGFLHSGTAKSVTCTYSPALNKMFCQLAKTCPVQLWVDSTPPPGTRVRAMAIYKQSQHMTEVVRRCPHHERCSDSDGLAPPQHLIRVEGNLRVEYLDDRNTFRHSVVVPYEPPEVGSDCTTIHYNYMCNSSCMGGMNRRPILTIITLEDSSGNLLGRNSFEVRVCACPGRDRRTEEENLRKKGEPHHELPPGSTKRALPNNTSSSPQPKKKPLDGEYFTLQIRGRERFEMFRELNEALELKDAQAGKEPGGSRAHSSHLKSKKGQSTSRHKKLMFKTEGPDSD
Hepatocyte nuclear factor 4-alpha (Homo sapiens), sequence (P41235 whole entry, looked up, the tested form may be a part): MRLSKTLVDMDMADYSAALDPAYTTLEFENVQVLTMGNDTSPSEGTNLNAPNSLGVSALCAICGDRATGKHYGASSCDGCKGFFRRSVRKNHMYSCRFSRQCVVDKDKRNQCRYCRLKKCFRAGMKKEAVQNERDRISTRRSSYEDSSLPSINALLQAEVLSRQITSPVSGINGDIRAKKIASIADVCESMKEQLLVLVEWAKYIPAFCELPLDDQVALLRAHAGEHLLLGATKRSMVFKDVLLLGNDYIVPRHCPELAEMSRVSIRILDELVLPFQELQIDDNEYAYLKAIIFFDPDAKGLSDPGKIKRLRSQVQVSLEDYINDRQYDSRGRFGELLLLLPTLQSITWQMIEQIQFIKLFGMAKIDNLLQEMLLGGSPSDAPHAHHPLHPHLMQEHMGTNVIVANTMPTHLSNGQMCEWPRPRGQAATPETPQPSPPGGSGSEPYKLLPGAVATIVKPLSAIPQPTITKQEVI
Nuclear receptor subfamily 4 group A member 2 (Homo sapiens), sequence (P43354 whole entry, looked up): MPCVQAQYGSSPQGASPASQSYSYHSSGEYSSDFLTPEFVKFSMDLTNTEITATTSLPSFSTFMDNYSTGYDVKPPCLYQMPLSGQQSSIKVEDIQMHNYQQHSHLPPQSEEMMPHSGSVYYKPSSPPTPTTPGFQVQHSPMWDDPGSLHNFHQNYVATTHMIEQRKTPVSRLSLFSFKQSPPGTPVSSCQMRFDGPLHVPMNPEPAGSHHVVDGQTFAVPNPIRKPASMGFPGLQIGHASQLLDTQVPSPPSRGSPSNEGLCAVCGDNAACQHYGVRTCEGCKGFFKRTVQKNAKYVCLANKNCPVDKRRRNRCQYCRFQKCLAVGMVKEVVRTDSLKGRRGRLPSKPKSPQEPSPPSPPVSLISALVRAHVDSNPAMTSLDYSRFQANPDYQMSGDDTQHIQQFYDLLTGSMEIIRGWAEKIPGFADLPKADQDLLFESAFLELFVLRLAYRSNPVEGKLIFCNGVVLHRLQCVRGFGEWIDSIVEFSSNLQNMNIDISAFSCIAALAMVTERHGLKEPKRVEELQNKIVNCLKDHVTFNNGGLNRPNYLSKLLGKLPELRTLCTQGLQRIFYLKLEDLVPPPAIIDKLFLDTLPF

OCC(CO)(CO)COCC(CO)(CO)CO
inactive: [1] | [2] | [3] | [4] | [5] | [6] | [7] | [8] | [9] | [10] | [11]

C=O
inactive: [1] | [2] | [4] | [12] | [5] | [13] | [6] | [7] | [8] | [9] | [10]

OC1OC[C@@H](O)[C@H](O)[C@H]1O (stereo partly specified)
inactive: [1] | [14] | [2] | [4] | [5] | [13] | [7] | [8] | [9] | [10] | [15] | [16] | [17] | [18]

Nc1ccc(S(=O)(=O)O)c(N)c1
inactive: [1] | [14] | [3] | [12] | [5] | [13] | [6] | [7] | [8] | [9] | [10] | [11]

C=C[C@@H](C)CCC=C(C)C
inactive: [1] | [14] | [3] | [4] | [12] | [5] | [13] | [6] | [7] | [8] | [9] | [10]

COc1ccc(O)cc1
inactive: [1] | [14] | [4] | [12] | [5] | [13] | [6] | [7] | [8] | [9] | [10] | [11]

CC(=O)[O][Al][O]C(C)=O
inactive: [1] | [3] | [12] | [5] | [13] | [6] | [7] | [9] | [10]

C=C(C)[C@@H]1CCC2=CC(=O)C[C@@H](C)[C@]2(C)C1
active: [9] 80.7 µM
inactive: [1] | [14] | [3] | [4] | [13] | [6] | [7] | [8] | [10]

Cc1ccc(O)c(C(C)(C)C)c1
active: [5] 184 µM | [7] 79.5 µM | [8] 100 µM | [9] 25.2 µM | [10] 143 µM | [15] 36.7 µM | [16] 20 µM | [17] 30 µM | [18] 35 µM
inactive: [1] | [14] | [4] | [13] | [6] | [11]
